# Measurements: PubChem BioAssay (EPA / NIEHS)
# Results filed as inconclusive are left out. The source made the active and inactive calls. Rule for the calls: active = hit-call score of the fitted dose curve at least 0.9, where 1 is the maximum; inconclusive = response in the unintended direction; inactive = score below 0.9.
# Assay: CCTE_Deisenroth_AIME_384WELL_CTox_Inactive: Cytotoxicity Assessment (CTOX) in CCTE's 384-well Estrogen Receptor Transactivation Assay without AIME metabolic competence (metabolism negative), Deisenroth Lab (AID 2284039);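 note: cell viability via live-cell protease substrate cleaved to fluorescent probe; cells exposed 24 h to medium preincubated 2 h with alginate-water beads without S9; loss of fluorescence signal means loss of viability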
# Protocol: CCTE_Deisenroth_AIME_384WELL (AIME metabolism assay) is a cell-based, single-readout assay that uses VM7Luc4E2, a human mammary gland/breast cell line, with measurements taken at 24 hour after chemical dosing in a 384-well plate.CCTE_Deisenroth_AIME_384WELL_CTox_Inactive is one of four assay components measured or calculated from the CCTE_Deisenroth_AIME_384WELL assay. It is designed to make measurements of a protease substrate, a type of viability indicator, as detected with substrate cleavage to a fluorescent probe in living cells.CCTE_Deisenroth_AIME_384WELL_CTox_Inactive is a component of the CCTE_Deisenroth_AIME_384WELL assay that measures the effect of retroftting the VM7Luc ERTA assay with the Alginate Immobolization of Metabolic Enzymes (AIME) metabolism method. AIME is optimized to impart phase I hepatic metabolism using phenobarbital/beta-naphthoflavone induced hepatic S9 from male Sprague Dawley rats. Parent chemicals are incubated for 2 hours in the AIME assay prior to transfer to the VM7Luc ERTA assay plate. […] This endpoint evaluates cytotoxicity in metabolism negative mode. Using a type of flourescent probe in VM7Luc cells, loss-of-signal activity can be used to understand loss of viability. This assay endpoint, CCTE_Deisenroth_AIME_384WELL_CTox_Inactive, was analyzed with bidirectional fitting in the ERTA assay.
# The AIME procedure consists of a preparative "pre-stamping" step using a barium chloride/poly-L-lysine (PLL) solution followed by "stamping" the lid in alginate-hepatic S9 (metabolism positive) or alginate-water (metabolism negative) to form microspheres. Once stamping is completed, the AIME lids are placed in duplicate microplates (metabolism positive or negative) containing chemical solutions and incubated for two hours to facilitate metabolic reactions. The conditioned medium, containing parent chemical or metabolites, is then transferred to the cell-based VM7Luc Estrogen Receptor Transactivation Assay (ERTA) for 24 hours. A typical experimental design tests a 10-point concentration series (0.002 - 200 uM) for 8 compounds (96-well format)1 or 32 compounds (384-well format)2 in single technical replicate. AIME assay controls include trans-stilbene (bioactivated control) and ethylparaben (bioinactivated control). ERTA assay plate controls include 17-beta estradiol (positive control) and DMSO (solvent control). Experiments typically comprise a minimum of four experimental replicates (n=4).
Structure (SMILES),outcome,AC50
CCCCCCCC(=O)O,inactive,
N#C[C@@H]1CC(F)(F)CN1C(=O)CNC1CC2CCC(C1)N2c1ncccn1 (some centres not stated),inactive,
CC(C)(C)c1ccc(O)c(C(C)(C)C)c1,,179 µM (active)
Oc1cc2ccccc2c2ccccc12,,10.3 µM (active)
CC#C[C@]1(O)CC[C@H]2[C@@H]3CCC4=CC(=O)CCC4=C3[C@@H](c3ccc(N(C)C)cc3)C[C@@]21C,inactive,
c1ccc2cc3c(ccc4ccccc43)cc2c1,inactive,
COc1ccc([N+](=O)[O-])cc1N,,100 µM (active)
CCCCCCCCCCCCN1CCCC1=O,,57.1 µM (active)
CCCCOCCO,inactive,
O=C(O)c1ccccc1C(c1ccc(O)cc1)c1ccc(O)cc1,inactive,
CN1CCC[C@H]1c1cccnc1,inactive,
CCCCCCCCC(=O)O,inactive,
CCN(CC)CCNc1ccc(CNC=O)c2sc3ccc(OC)cc3c(=O)c12,,120 µM (active)
Cc1ccc(S(=O)(=O)O)c(C)c1,inactive,
OC1CCCCC1,inactive,
CCCCCCCCCCCCCCCS(=O)(=O)Oc1ccccc1,inactive,
OCCC(F)(F)C(F)(F)C(F)(F)C(F)(F)C(F)(F)C(F)(F)F,inactive,
